Measurements published in PubChem BioAssay (NCI).
This is part of a sample that, as a whole, favours compounds with a hit. Of some 79,000 tested, about 15% had one in any assay. Activity calls are given as the source filed them. No stated cut-off is given here; in the data, active means growth inhibition above about 70%; inactive means the rest.

Key:
[1] = NCI Yeast Anticancer Drug Screen. Data for the rad52 strain (AID 147);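 further: 0% = growth of vehicle-treated control cultures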; conditions: S. cerevisiae rad52 mutant growth inhibition, stronger effect = higher value
Procedure, shortened: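 Compounds are applied to a genetically defined yeast strain lacking normal DNA damage repair, and inhibition of growth is expressed relative to cultures given vehicle only.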

[2] = NCI Yeast Anticancer Drug Screen. Data for the wt1 strain (AID 149);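 further: 0% = growth of vehicle-treated wt1 cultures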; conditions: S. cerevisiae wt1 strain (SPY 50644) growth inhibition, stronger effect = higher value
Procedure, shortened: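 Each compound is tested on wt1 yeast and the loss of growth versus vehicle gives the inhibition value.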

[3] = NCI Yeast Anticancer Drug Screen. Data for the rad50EPP+ strain (AID 151);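 further: 0% = growth of vehicle-treated control cultures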; conditions: S. cerevisiae rad50 mutant strain, stronger effect = higher value
Procedure, shortened: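 Compounds were applied to the rad50EPP+ yeast strain, which bears a defined DNA repair alteration, and growth inhibition was determined relative to vehicle-treated cultures.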

[4] = NCI Yeast Anticancer Drug Screen. Data for the mgt1 strain (AID 153); conditions: S. cerevisiae mgt1 mutant growth inhibition, stronger effect = higher value
Procedure, shortened: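 Strain: mgt1 yeast, one of a set carrying defined DNA damage repair or cell cycle control alterations. Compound-treated growth compared with vehicle.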

[5] = NCI Yeast Anticancer Drug Screen. Data for the rad50 strain (AID 155);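 further: 0% = growth of vehicle-only cultures of the same strain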; conditions: S. cerevisiae rad50 strain growth inhibition, stronger effect = higher value
Procedure, shortened: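 Vehicle-treated cultures provide the reference for the growth inhibition reported for compound-exposed, repair-deficient yeast.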

[6] = NCI Yeast Anticancer Drug Screen. Data for the mec2-1 strain (AID 157); conditions: S. cerevisiae mec2-1 strain, stronger effect = higher value
Procedure, shortened: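 Strain: mec2-1 (DNA repair/cell cycle alteration). Compound exposure, then growth measured; inhibition expressed relative to vehicle.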

[7] = NCI Yeast Anticancer Drug Screen. Data for the rad14 strain (AID 159);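 further: 0% = growth of vehicle-treated control cultures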; conditions: S. cerevisiae rad14 strain growth inhibition, stronger effect = higher value
Procedure, shortened: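 Inhibition of growth is reported for a repair-deficient yeast mutant following compound treatment, calculated relative to cultures that received vehicle.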

[8] = NCI Yeast Anticancer Drug Screen. Data for the sgs1 mgt1 strain (AID 161);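 further: 0% = growth of cultures given vehicle only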; conditions: S. cerevisiae sgs1 mgt1 strain, stronger effect = higher value
Procedure, shortened: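 Mutant yeast exposed to compound; growth scored against vehicle-only wells.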

[9] = NCI Yeast Anticancer Drug Screen. Data for the CLN2oe strain (AID 163);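 further: 0% = growth of vehicle-only control cultures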; conditions: S. cerevisiae CLN2oe strain, stronger effect = higher value
Procedure, shortened: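 Growth of a genetically modified yeast strain is measured after compound exposure and compared with cultures given vehicle alone.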

[10] = NCI Yeast Anticancer Drug Screen. Data for the cln2 rad14 strain (AID 165);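 further: 0% = growth equal to vehicle treated cultures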; conditions: S. cerevisiae cln2 rad14 strain, stronger effect = higher value
Procedure, shortened: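 Compounds are applied to the cln2 rad14 yeast strain, and growth is then compared with that of vehicle-treated cultures to give inhibition.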

[11] = NCI Yeast Anticancer Drug Screen. Data for the bub3 strain (AID 167); conditions: S. cerevisiae bub3 mutant strain, stronger effect = higher value
Procedure, shortened: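 Mutant yeast screening strain plus compound; vehicle-treated cultures serve as the 0% inhibition reference.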

[12] = NCI Yeast Anticancer Drug Screen. Data for the wt2 strain (AID 169); conditions: S. cerevisiae wt2 strain growth inhibition, stronger effect = higher value
Procedure, shortened: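 This strain belongs to a panel of yeast strains with defined genetic alterations in DNA damage repair or cell cycle control. Compounds are applied, and growth inhibition is measured against vehicle-treated cultures.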

[13] = NCI Yeast Anticancer Drug Screen. Data for the mlh1 strain (AID 171);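 further: 0% = growth of vehicle-treated control cultures of the same strain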; conditions: S. cerevisiae mlh1 strain growth inhibition, stronger effect = higher value
Procedure, shortened: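 Growth of the mutant yeast strain after compound exposure, expressed as inhibition relative to vehicle-only controls.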

[14] = NCI Yeast Anticancer Drug Screen. Data for the sgs1 strain (AID 173);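 further: 0% = growth of vehicle-only control cultures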; conditions: S. cerevisiae sgs1 mutant, stronger effect = higher value
Procedure, shortened: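 Growth of a yeast strain bearing a defined genetic alteration is measured after compound treatment. Inhibition is expressed relative to vehicle-only controls.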

[15] = NCI Yeast Anticancer Drug Screen. Data for the mlh1 rad18 strain (AID 175); conditions: S. cerevisiae mlh1 rad18 strain growth inhibition, stronger effect = higher value
Procedure, shortened: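 Read-out is yeast growth inhibition, calculated against vehicle-only controls. The compound was applied to a strain engineered with DNA damage repair alterations.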

[16] = NCI Yeast Anticancer Drug Screen. Data for the rad18 strain (AID 177); conditions: S. cerevisiae rad18 mutant growth inhibition, stronger effect = higher value
Procedure, shortened: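 Growth of the mutant yeast strain after compound exposure, normalised to vehicle-only cultures.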

[17] = at 5.0 µM (retest, dose inferred, filed as 0.5)
[18] = at 50.0 µM (retest, dose inferred, filed as 5.0)

Measured: growth inhibition

Cc1nc2sc3c(c2c(=O)o1)CCCC3
active: [11]; at 50.0 µM 72.9%
inactive: [1]; at 1.2 µM 0% | [1]; at 3.7 µM 2% | [1]; at 11.0 µM 1% | [1]; at 33.0 µM 6% | [1]; at 100.0 µM 4% | [2]; at 1.2 µM -1% | [2]; at 3.7 µM 0% | [2]; at 11.0 µM 1% | [2]; at 33.0 µM -1% | [2]; at 100.0 µM 2% | [3]; at 1.2 µM -6% | [3]; at 3.7 µM -8% | [3]; at 11.0 µM -10% | [3]; at 33.0 µM -3% | [3]; at 100.0 µM -1% | [4]; at 1.2 µM -1% | [4]; at 3.7 µM -1% | [4]; at 11.0 µM 18% | [4]; at 33.0 µM -2% | [4]; at 100.0 µM 7% | [5]; at 1.2 µM 0% | [5]; at 3.7 µM 2% | [5]; [17] 18% | [5]; at 11.0 µM -11% | [5]; at 33.0 µM 7% | [5]; [18] 10% | [5]; at 50.0 µM 4.2% | [5]; at 100.0 µM 5% | [6]; at 1.2 µM 2% | [6]; at 3.7 µM 2% | [6]; [17] 5% | [6]; at 11.0 µM 2% | [6]; at 33.0 µM 6% | [6]; [18] -4% | [6]; at 50.0 µM 25.3% | [6]; at 100.0 µM 6% | [7]; at 1.2 µM 0% | [7]; at 3.7 µM -4% | [7]; at 11.0 µM 2% | [7]; at 33.0 µM 13% | [7]; at 100.0 µM 10% | [8]; [17] -6% | [8]; [18] 14% | [8]; at 50.0 µM 26.6% | [9]; at 1.2 µM -1% | [9]; at 3.7 µM 1% | [9]; at 11.0 µM 2% | [9]; at 33.0 µM 6% | [9]; at 100.0 µM 14% | [10]; [17] 23% | [10]; [18] 3% | [10]; at 50.0 µM 4.5% | [11]; at 1.2 µM 6% | [11]; at 3.7 µM 18% | [11]; [17] 30% | [11]; at 11.0 µM 31% | [11]; at 33.0 µM 39% | [11]; [18] 51% | [11]; at 100.0 µM 28% | [12]; at 1.2 µM -1% | [12]; at 3.7 µM 1% | [12]; at 11.0 µM 1% | [12]; at 33.0 µM 3% | [12]; at 100.0 µM 4% | [13]; at 1.2 µM 1% | [13]; at 3.7 µM -3% | [13]; at 11.0 µM 5% | [13]; at 33.0 µM 2% | [13]; at 100.0 µM 2% | [14]; at 1.2 µM -2% | [14]; at 3.7 µM -4% | [14]; at 11.0 µM -2% | [14]; at 33.0 µM 1% | [14]; at 100.0 µM 2% | [15]; [17] -2% | [15]; [18] -2% | [15]; at 50.0 µM 26% | [16]; at 1.2 µM -3% | [16]; at 3.7 µM -3% | [16]; at 11.0 µM -4% | [16]; at 33.0 µM -15% | [16]; at 100.0 µM 1%

CC(C)=CCC/C(C)=C/CN1C(=O)C=CC1=O
active: [1]; at 11.0 µM 99% | [1]; at 33.0 µM 99% | [1]; at 100.0 µM 99% | [2]; at 11.0 µM 100% | [2]; at 33.0 µM 100% | [2]; at 100.0 µM 99% | [3]; at 3.7 µM 86% | [3]; at 11.0 µM 99% | [3]; at 33.0 µM 99% | [3]; at 100.0 µM 99% | [4]; at 11.0 µM 100% | [4]; at 33.0 µM 100% | [4]; at 100.0 µM 100% | [5]; at 11.0 µM 99% | [5]; at 33.0 µM 99% | [5]; [18] 98% | [5]; at 50.0 µM 99.7% | [5]; at 100.0 µM 99%
inactive: [1]; at 1.2 µM 9% | [1]; at 3.7 µM 36% | [2]; at 1.2 µM 2% | [2]; at 3.7 µM 29% | [3]; at 1.2 µM 57% | [4]; at 1.2 µM -3% | [4]; at 3.7 µM 18% | [5]; at 1.2 µM 7% | [5]; at 3.7 µM 42% | [5]; [17] 13% | [6]; at 1.2 µM -3% | [6]; at 3.7 µM 17%
